High-throughput results (PubChem BioAssay)
MITF primary – human MITF inhibition, primary screen; inhibition, % at 2.6 µM; O75030; actives 0.91% (n = 650,000); AlphaScreen MITF homodimerization, bead proximity signal; in the data active = inhibition above about 50%
TEAD-YAP block – TEAD-YAP interaction inhibition. inhibition, % at 9.12 µM. actives 1.4% (n = 640,000). HEK-TIYL cells, TEAD-Gal4/YAP UAS-luciferase luminescence. AID 1259422; in the data active = inhibition above about 32%
GPR151 ag – activators of human GPR151 | PathHunter beta-arrestin GPR151 cells, luminescence | actives 1% (n = 650,000) | activation, % at 11.2 µM | AID 1508602 | Q8TDV0; in the data active = activation above about 4.9%
Target sequence (Q8TDV0 whole entry, looked up): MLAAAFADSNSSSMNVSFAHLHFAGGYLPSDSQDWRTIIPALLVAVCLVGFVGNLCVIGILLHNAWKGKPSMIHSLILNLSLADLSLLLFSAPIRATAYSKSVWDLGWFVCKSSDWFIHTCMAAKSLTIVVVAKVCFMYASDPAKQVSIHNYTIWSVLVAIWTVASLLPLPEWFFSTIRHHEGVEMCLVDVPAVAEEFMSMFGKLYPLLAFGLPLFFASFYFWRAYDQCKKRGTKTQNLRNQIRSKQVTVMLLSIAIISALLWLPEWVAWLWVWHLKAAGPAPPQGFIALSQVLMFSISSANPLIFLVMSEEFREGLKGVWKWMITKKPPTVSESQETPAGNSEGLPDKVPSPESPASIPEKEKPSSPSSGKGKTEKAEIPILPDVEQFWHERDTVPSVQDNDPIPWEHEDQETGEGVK
FBW7 act – human FBW7 E3 ligase activation, primary screen; normalized activity (activation), % at 26.1 µM; actives 0.13% (n = 650,000); AID 1259310; Q969H0; AlphaScreen FBW7–phospho-cyclin E peptide binding, activator screen; in the data active = normalized activity above about 1.9%;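 note: purified mutant Fbw7 with reduced substrate affinity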
Of the large screens only hits and unclear results are named; the others gave an inactive call. Most compounds without a hit are left out; they make up all but 3.4% or so of the library.

Cn1cc(-c2ccc3cnc(Nc4ccc(-n5cnc(N6CCOCC6)n5)cc4)nc3n2)cn1	TEAD-YAP block 80
CC(/C=N\NC(=O)c1ccccn1)=C\c1ccccc1	TEAD-YAP block 34
O=S(=O)(c1ccc(Cl)cc1)c1ccc(Oc2ccccc2)cc1	none
Cc1ccc(-c2nnc(N)s2)cc1	none
COCCN1C(=O)/C(=C\c2ccccc2OC)C(C(=O)OC)=C1C	none
O=C(Nc1ccc(F)c(F)c1)c1ccc(F)c(S(=O)(=O)NCc2ccco2)c1	TEAD-YAP block 38.2
O=C(CC1C(=O)NCCN1Cc1c(F)cccc1Cl)NC1C2CC3CC(C2)CC1C3 (stereo not drawn)	none
Cc1cc2c(cc1S(=O)(=O)Nc1ccc(OC(F)(F)F)cc1)n(C)c(=O)c(=O)n2C	none
COCCn1c(C)cc(C(=O)CSc2nnc3ccccn23)c1C	TEAD-YAP block 55
COc1ccc(C(=O)Nn2c(C3CC3)nc3ccccc3c2=O)cc1	none
COc1ccc(/C=N/NC(=O)CNC(=O)c2ccccc2Br)cc1	none
N#CC1=C2SCC(O)(c3ccccc3)N2C(=O)CC1c1cccs1 (stereo not drawn)	TEAD-YAP block 42
O=C(O)COc1cccc(/C=N/NC(=O)Cn2nnc(-c3ccccc3Cl)n2)c1	none
O=C(O)c1cc(-c2ccc(O)c(O)c2)nc2n[nH]c(-c3ccccc3)c12	MITF primary 81
Cc1nc(SCC(=O)Nc2nc3ccccc3s2)c(C#N)c(C)c1C	TEAD-YAP block 95
CN(C)S(=O)(=O)c1ccc(Cl)c(NC(=O)CN2C(=O)CCC2=O)c1	none
CC(C)CCNC(=O)c1nnc(-c2cccnc2)o1	none
COC(=O)c1ccc(NC(=O)c2ccc(OC)c([N+](=O)[O-])c2)cc1	FBW7 act 3.7
C(=N\n1cnnc1)/c1cccc(OCc2cccc3ccccc23)c1	TEAD-YAP block 50.4
CCc1ccc(C2NC(=O)NC(C)=C2C(=O)OCc2ccc3c(c2)OCO3)cc1 (stereo not drawn)	TEAD-YAP block 55
CN1CCCCC1C(=O)N/N=C/c1c(O)ccc2ccccc12 (stereo not drawn)	MITF primary 84, TEAD-YAP block 78
Cc1nc(Nc2cc(Nc3ccccn3)c(C(F)(F)F)cn2)cc(-c2cncnc2)n1	TEAD-YAP block 32
COc1ccc(CCNC(=O)c2cccnc2SCC(=O)Nc2ccc(Br)cc2)cc1OC	none
CCN1/C(=C/c2ccc3cc(OC)ccc3[n+]2CC)Sc2ccc(OC)cc21	TEAD-YAP block 87
O=C1OC(OC(=O)c2ccccc2)C(Nc2cccc(O)c2)=C1Cl (stereo not drawn)	FBW7 act 2.4
COc1ccc(/C(C)=N\NC(=O)CNc2ccccc2C)cc1OC	none
O=Cc1ccccc1Nc1cc(NC(=O)Cc2ccc3c(c2)OCO3)ncc1Cl	TEAD-YAP block 57
c1cncc(-c2nc3c4ccccc4nc(N4CCC(N5CCCCC5)CC4)n3n2)c1	TEAD-YAP block 45.6
CC(CN(C)C)CN1c2ccccc2Sc2ccccc21 (stereo not drawn)	none
O=C(CN1C(=O)CCC1=O)Nc1cc(C(F)(F)F)ccc1Cl	none
CC(=O)N1CCN(Cc2cccc(Cl)c2Cl)CC1	none
COc1ccc(Br)cc1CNCc1ccc(C(=O)O)cc1	none
Cc1cc(NC(=O)/C=C/c2ccccc2)ccc1O	TEAD-YAP block 73
CN(C1=C(Cl)C(=O)N(c2ccc(I)cc2)C1=O)c1ccccc1	TEAD-YAP block 56.0
CCOC(=O)c1c(N)sc(C(=O)Nc2ccccc2F)c1C	TEAD-YAP block 48.0
Cn1cnnc1-c1ccc(Nc2ncc(F)c(-c3ccccc3)n2)cc1	TEAD-YAP block 41
CCN(CC)S(=O)(=O)c1cc(C(=O)Oc2cccc(NC(=O)c3ccccc3Cl)c2)ccc1C	TEAD-YAP block 55
COC(=O)c1cc(Br)ccc1OC(=O)c1sc2ncn(Cc3cccc(F)c3)c(=O)c2c1C	none
CCn1c(SCC(=O)Nc2ccc([N+](=O)[O-])cc2)nnc1-c1ccc(O)cc1	TEAD-YAP block 50
O=C(O)CN1C(=O)/C(=N\N2C(=O)CSC2=S)c2ccccc21	MITF primary 55.5
COc1cc(-c2cnc3ccc(NCCCO)nn23)ccc1O	TEAD-YAP block 75
COc1ccc(C2/C(=C(\O)c3ccccc3)C(=O)C(=O)N2c2cccnc2)c(OC)c1 (stereo not drawn)	none
O=C(Nc1nnc(C2CCCCC2)o1)c1ccc2c(c1)CCCC2	none
O=C(NCCN1CCN(c2cccc(Cl)c2)CC1)Nc1ccccc1	none
Cc1cc(C=C2C(=O)c3ccccc3C2=O)c(C)n1-c1cc(C(=O)O)cc(C(=O)O)c1	MITF primary 64
Cc1nnc(NC(=O)c2ccc(Cl)c([N+](=O)[O-])c2)s1	none
CCc1ccc(N2C(=O)C(Cl)=C(Nc3cccc(OC)c3)C2=O)cc1	TEAD-YAP block 54
O=C(N1CCOCC1)N1CCN(S(=O)(=O)N2CCCC2)CC1	none
COC(=O)CN1C=C(C(=O)OC)C(c2cccc(Cl)c2)C(C(=O)OC)=C1	none
O=C1CCc2ccc(OCc3cn4ccccc4n3)cc21	TEAD-YAP block 57.7
CCOc1cc(C(=O)Nc2ccc(Br)cc2)cc(OCC)c1OCC	none
COc1cccc(OCC(=O)NCc2ccccn2)c1	none
CC(C)(C)c1ccc(-c2csc(NC(=O)c3cc([N+](=O)[O-])ccc3Cl)n2)cc1	TEAD-YAP block 42.7
O=C(Nc1ccc(Br)cn1)c1cc(Br)ccc1Cl	TEAD-YAP block 43
NCC(=O)N1CCC(C(=O)Nc2nc3ccc(-c4ccncc4)cc3s2)CC1	TEAD-YAP block 38
CCCCn1c(=S)[nH]c2ccccc21	FBW7 act 2.0
COc1ccc(C(=O)N2CCN(Cc3ccc(SC)cc3)CC2)cc1OC	TEAD-YAP block 44.8
CSc1cccc(CN2CCN3C(=O)[C@H](CC(C)C)NC(=O)[C@H]3C2)c1	none
Cc1ccc(Cl)cc1N1CCN(C(=O)c2ccc3c(c2)NC(=O)CS3)CC1	TEAD-YAP block 60
Cc1cc(C)c2sc(NC(=O)c3cc4ccccc4o3)nc2n1	none
COc1ccc(CN(CCCN(C)C)CCCN(C)C)cc1OC	none
CCCc1cc(C(=O)Nc2ccc(F)cc2F)no1	none
CC(C)c1cc(C(=O)NCCc2ccccc2)nn1-c1nc2ccccc2s1	TEAD-YAP block 44
Oc1cccc(/C=N/Nc2ncnc3nc[nH]c23)c1	none
Nc1c(Br)cc(O)c2c1C(=O)c1ccccc1C2=O	none
CCOC(=O)c1c(C)[nH]c(C)c1C(=O)COC(=O)c1ccc2[nH]c(C)c(C)c2c1	TEAD-YAP block 66
O=C(NCCO)c1ccnc(N2CCCC2CO)c1 (stereo not drawn)	none
O=C(COc1ccc(Br)cc1)N/N=C\c1c(O)ccc2ccccc12	none
O=C(NC1CC1)c1ccc(-c2nc(NCCN3CCOCC3)c3ncn(-c4ccccc4)c3n2)cc1	TEAD-YAP block 67
